Bioassay records from PubChem.
Sampled rows, rich in hits. Any-hit rate of the full collection: about 2.1%.
Wee1 degr inh – human Wee1 degradation inhibition, primary screen | AID 1321 | P30291 | hit rate 1.2% among 220,000 | reporter increase, % at 5 µM | HeLa Luc-Wee1K328M stability, luciferase luminescence; 100% = proteasome inhibitor MG132 effect;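 active = activation above the mean of all tested compounds plus 3 SD, set per screening run, cut at about 8.8% in these data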;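 note: cells exposed to compound for 20 h before luminescence read; 0% = DMSO alone and 100% = MG132 at 30 µM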
Target sequence (P30291 whole entry K328M): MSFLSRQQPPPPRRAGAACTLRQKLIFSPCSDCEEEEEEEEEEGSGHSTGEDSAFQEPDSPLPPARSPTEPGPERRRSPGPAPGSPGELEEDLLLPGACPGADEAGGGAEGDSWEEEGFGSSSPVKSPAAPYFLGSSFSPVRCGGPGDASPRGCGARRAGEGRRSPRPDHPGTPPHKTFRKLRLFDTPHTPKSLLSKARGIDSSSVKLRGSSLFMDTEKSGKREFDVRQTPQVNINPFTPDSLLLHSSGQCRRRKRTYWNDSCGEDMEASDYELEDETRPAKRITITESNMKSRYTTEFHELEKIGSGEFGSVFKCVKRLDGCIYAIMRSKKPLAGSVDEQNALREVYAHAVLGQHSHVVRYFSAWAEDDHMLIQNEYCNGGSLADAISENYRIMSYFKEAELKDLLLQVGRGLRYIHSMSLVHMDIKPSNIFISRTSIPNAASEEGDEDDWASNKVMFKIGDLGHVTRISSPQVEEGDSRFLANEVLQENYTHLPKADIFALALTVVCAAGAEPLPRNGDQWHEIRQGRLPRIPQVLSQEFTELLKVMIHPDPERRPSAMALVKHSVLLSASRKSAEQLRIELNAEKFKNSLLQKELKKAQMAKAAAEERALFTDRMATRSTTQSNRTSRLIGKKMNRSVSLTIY
KLF5 inh – kruppel-like factor 5 inhibition. DLD-1 KLF5 promoter-luciferase reporter, luminescence. inhibition, % at 5 µM. hit rate 0.23% among 290,000;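 active = inhibition above a per-plate limit of that plate's mean compound inhibition plus 3 SD, cut at about 60% in these data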;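 note: 0% = DMSO wells and 100% = LY294002 at 200 µM; higher means less KLF5 promoter-driven luciferase light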
Platelet DG rel – modulates dense granule release in human platelets; human platelet-rich plasma, SFLLRN dense granule ATP release, luminescence; inhibition, %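 (compounds screened at 7.5 µM in platelet-rich plasma)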; hit rate 0.22% among 300,000; AID 1663;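 active = mean replicate score, as percent of positive control, at or above 50; inconclusive = mean below 50 but at least one replicate at or above 50; inactive = mean and every replicate below 50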
HIF act – HIF pathway transcriptional activation; U2OS HRE-luciferase reporter, luminescence; normalized: DMSO 0%, desferrioxamine 100%; activation, % at 7.5 µM (by protocol); hit rate 0.32% among 300,000;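 active = mean activation of at least 10% of the iron chelator positive control signal, with at least half of replicates also reaching 10%; inconclusive = mean and replicate majority disagree about reaching 10%; inactive = mean and most replicates under 10%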
aSyn UTR inh – MLPCN primary screen, SNCA 5' untranslated region; alpha-synuclein 5'UTR reporter, inhibitor activity; inhibition, % (tested at 7.5 µM); hit rate 0.82% among 300,000; AID 1813; in the data active = inhibition above about 60%; inconclusive = no clear call, values can overlap the other calls;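 note: H4 neuroglioblastoma cells stably carrying SNCA 5'UTR luciferase fusion; 0% = DMSO wells and 100% = positive control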
Numbers without * were called inactive; ? = inconclusive; · = no result given.

SMILES	Wee1 degr inh	KLF5 inh	Platelet DG rel	HIF act	aSyn UTR inh
CC(CCCC(C)(C)O)NC(=O)c1ccc(OC2CCN(C(=O)C3CC3)CC2)cc1 (centres undefined)	8.9*	-6.0	-1.7	0.5	1.0
CCC(=O)Nc1nnc(-c2ccc(Cl)s2)o1	9.3*	-33.5	0.2	0.3	-22.7
CS(=O)(=O)N(Cc1ccc(C(=O)NN=C2CCCC2)cc1)c1ccccc1	9.3*	-19.5	2.7	0.4	17.9
Cc1cc(C(=O)OCC(=O)N(CC(C)C)c2c(N)n(Cc3ccccc3)c(=O)[nH]c2=O)c(C)o1	·	·	-0.5	-0.7	19.9
COC(=O)COc1cccc2c(=O)n(CC(=O)NCc3ccc(F)cc3)ccc12	11.7*	28.5	-7.1	2.5	-6.7
C=CCN1CC(=O)N2C(c3ccccc3)c3[nH]c4ccccc4c3C[C@H]2C1=O (some centres undefined)	·	-17.1	2.0	-20.8	4.3
CCCC(=O)N1CCCC(C(=O)c2cccc(OC(C)C)c2)C1 (centres undefined)	·	-68.4	-9.6	3.0	-80.1
Cc1ccc(-c2cc(C(=O)NN3CCOCC3)c3cc(Br)ccc3n2)o1	1.3	-0.8	-4.6	0.1	9.6
O=C(Nc1ccc(-c2nc3cccnc3s2)cc1)C1CCCO1 (centres undefined)	-2.5	22.7	97.5*	-2.5	87.3*
Cc1cc(N(C)Cc2ccccc2)nc2cc(O)ccc12	·	-23.3	-9.0	-22.4	-41.4
N#CC1=C(N)SC(N)=C(C#N)C1c1ccc(C(F)(F)F)cc1	-1.0	-18.5	-3.3	0.3	10.4
CCOC(=O)C1(Cc2cccc(Cl)c2)CCCN(C(=O)c2cnn(CC)c2)C1 (centres undefined)	·	-9.1	2.3	1.0	-24.1
Nc1ccc(-c2nc3ccc(N)cc3o2)cc1	1.9	-130.2	11.7	·	-13.8
Cc1cc(C(=O)CN2C(=O)NC3(CCCCC3)C2=O)c(C)n1Cc1ccc2c(c1)OCO2	9.2*	-75.6	0.4	3.1	-44.8
O=C(COc1ccccc1-c1ccccc1)N/N=C/c1cccc2ccccc12	5.2	5.3	-1.7	1.5	75.3*
C=CC[n+]1c(-c2ccc(C)cc2)csc1Nc1ccc(NC(C)=O)cc1	-0.6	13.4	19.7	-4.3	100.4*
Cc1ccc(-c2cc(N)n[nH]2)cc1	7.1	-17.0	-9.6	0.0	-73.2
CCCc1cc(C(=O)NC(C)C2CCCO2)cs1 (centres undefined)	·	-42.1	-6.2	0.3	-50.5
CC(=O)Nc1ccc(NC(=S)NC(=O)c2cc3ccccc3o2)cc1	5.2	-14.7	-3.1	0.7	-70.5
CCOC(=O)COc1ccc2c(=O)c(-c3ccc(OC)c(OC)c3)c(C(=O)OCC)oc2c1	-0.6	-24.0	1.7	-0.2	0.5
CCCc1n[nH]c2c1/C(=N/O)CC(c1ccccc1)C2 (centres undefined)	0.7	8.3	5.7	0.0	69.4*
COc1ccccc1N1CCN(CCCNC(=O)C2CCCN(c3ncnc4c3nc3n4CCCCC3)C2)CC1 (centres undefined)	·	-29.6	-6.2	133.6*	4.9
O=C(NNC(=O)c1ccccc1OCc1ccccc1)c1ccccc1O	·	50.3	4.9	3.6	64.9*
Cc1cc(=O)[nH]c(SCC(=O)Nc2cccc3ccccc23)c1C#N	-1.8	-2.3	-0.5	-0.1	-61.2
O=C(N/N=C/c1ccccc1Cl)c1n[nH]c2c1CCCC2	5.6	-79.5	21.7	-1.0	83.5*
SMILES	Wee1 degr inh	KLF5 inh	Platelet DG rel	HIF act	aSyn UTR inh
O=C(Cn1cnc2c(nnn2-c2ccccc2)c1=O)NCc1ccc(F)cc1	0.2	4.6	5.3	-0.1	25.3
O=C(OCCN1C(=O)c2cccc3c(N4CCOCC4)ccc(c23)C1=O)c1ccc(Cl)cc1Cl	3.5	-11.3	-6.1	0.0	99.1*
CCCOc1ccc(/C=N/n2nnnc2N)cc1OC	·	-8.2	4.1	0.8	-2.9
COCCNc1c(-c2ccc(OC)c(OC)c2)nc2ccc(Cl)cn12	1.4	-19.8	6.9	0.2	-1.3
COc1ccc(-c2cn3cccc(C)c3n2)cc1F	3.0	-274.9	0.9	1.9	-149.1
Cc1ccccc1-c1nc(CS(=O)(=O)CC(=O)N2CCc3ccccc32)c(C)o1	1.8	10.4	58.0*	0.2	6.2
COc1cc(C2C3=C(Nc4ncnn42)c2ccccc2CC3)cc(OC)c1OC (centres undefined)	-0.7	78.0*	-3.2	1.0	82.6*
CSc1ncc(Cl)c(C(=O)Nc2ccccc2Br)n1	-0.4	-4.3	10.3	-2.0	-3.4
CCN(CC(=O)Nc1c(F)cccc1F)C(=O)c1cnccn1	·	·	-5.4	0.0	-5.3
COC(=O)c1ccccc1S(=O)(=O)NNC(=O)Nc1ccccc1	·	-28.3	0.2	-1.5	34.2
Cc1cc(C)cc(C(=O)NC(=S)Nc2ccc(-c3cc4ccccc4oc3=O)cc2)c1	-1.9	9.4	-0.9	0.0	96.8*
COc1ccccc1C(=O)Nc1nc2ccccc2s1	·	21.7	73.2*	-18.4	109.3*
Cc1ccc(CNC(=O)CNC(=O)c2ccc(Br)o2)cc1	·	4.7	10.6	-0.3	3.4
Cc1c(C(=O)N2CCCCC2)c(S(=O)(=O)NCCc2ccc(Cl)cc2)c(C)n1C	·	-31.2	-4.7	13.9*	10.0
COc1cccc2oc3ccc(C#Cc4ccccn4)cc3c(=O)c12	·	-46.1	62.2*	2.9	-71.0
COc1ccc(/C=N/NC(=O)c2ccoc2C)cc1CN1CCN(c2ccc(F)cc2)CC1	·	-33.7	13.1	-12.2	-79.5
CC(=O)Nc1ccccc1NC(=O)c1ccccc1	0.3	-9.1	9.4	-0.2	-2.0
Cc1cccc(NC(=O)CCCNC(=O)c2ccc(Cl)cc2)n1	·	-5.1	54.1*	0.0	3.4
N#CC1=C(SCC(=O)c2ccc(Br)cc2)NC2=C(C(=O)CCC2)C1c1ccco1 (centres undefined)	10.9*	-7.6	·	·	·
COc1cc(NC(=O)c2ccccc2)c(OC)cc1NC(=O)CSc1[nH]c(=O)cc(C)c1C#N	·	53.5	71.3*	1.1	-0.9
COc1cc(/C(C)=N/NC(=O)c2cccc(S(=O)(=O)N3CCCC3)c2)cc(OC)c1OC	·	-25.5	-7.3	0.6	1.3
CCC(=O)Nc1cccc(-c2cc3ccccc3oc2=O)c1	-3.3	-25.6	-0.5	0.4	-58.2
N#Cc1c(NC(=O)c2cccnc2)sc2c1CCC2	5.9	23.9	-0.5	-28.2	-149.8
O=C(COc1ccc(/C=N/NC(=O)c2cc3ccccc3o2)cc1Cl)Nc1ccccc1	-1.8	-28.6	4.9	1.3	100.8*
COc1nccc(C(F)(F)F)c1C(=O)NC(=O)Nc1c(C)cccc1C	-0.6	-19.2	-8.3	0.2	12.2
SMILES	Wee1 degr inh	KLF5 inh	Platelet DG rel	HIF act	aSyn UTR inh
COCCCNC(=O)Cn1cc(C(C)=O)c2ccccc21	-2.0	19.0	-0.3	-0.2	-33.8
O=C(CCN1C(=O)/C(=C/c2ccc(Cl)cc2)SC1=S)Nc1cccc(C(=O)O)c1	·	-5.1	30.7	1.2	-2.0
COc1cc(/C=C(/C#N)c2nc3ccccc3[nH]2)ccc1OCC(=O)Nc1ccccc1C(C)C	2.4	1.9	-4.1	-2.3	103.5*
Nc1nc(NCc2ccccc2)nc(NCc2ccccc2)c1[N+](=O)[O-]	0.2	-17.0	0.8	·	21.7
Nc1c(C(=O)Nc2nc3ccccc3s2)sc2nc(-c3cccs3)ccc12	0.8	-71.1	0.1	-6.9	105.7*
Cc1cc(N/N=C/c2c(O)ccc3ccccc23)nc(-c2ccccc2O)n1	-1.8	-4.7	-9.4	5.6	72.0*
O=C(c1cccc(S(=O)(=O)N2CCCCC2)c1)N(CCc1ccccc1)Cc1ccccc1	·	·	4.2	-0.7	13.4
